PubChem BioAssay (Tox21)
“And” between values parts separate entries of the source, which are not always exact repeats. Equal values may be shown once. Results filed as inconclusive are left out. A call without a number means that no potency is given here. Where a structure was tested more than once in an assay, its records may differ in their call. The source made the active and inactive calls. Unless noted, the call rests on the fitted dose curve; in most records, active means well fitted curve in the direction sought with a large enough effect in the repeat runs; inconclusive means weak or mixed curves; inactive means no such curve, though single readings can be large; an effect the other way counts as inactive or inconclusive.

Tests used:
[1] = qHTS assay to identify small molecule antagonists of the estrogen related receptor (ERR) signaling pathway from Tox21 library - cell viability counter screen (AID 1224834); further: nearly all actives have a fitted effect of over 30% in size
Procedure, shortened: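 Viability readout (CellTiter-Fluor fluorescence, 30 min at 37 C) multiplexed with the ERR assay; cells treated 17.5 h at 37 C with compounds delivered in DMSO.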

[2] = target: Luciferin 4-monooxygenase (Photinus pyralis) (UniProt P08659); assay: qHTS assay to identify small molecule inhibitors of firefly luciferase (AID 1224835); further: series mostly up to about 120 µM; nearly all actives have a fitted effect of over 25% in size
Procedure, shortened: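 Inhibition of purified Photinus luciferase is measured by luminescence. Substrate levels (D-luciferin, ATP) sit at their KM values. Each compound is tested in a concentration series.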

[3] = qHTS assay to identify small molecule antagonists of the constitutive androstane receptor (CAR) signaling pathway - cell viability counter screen (AID 1224837); further: series mostly up to about 92 µM; nearly all actives have a fitted effect of over 45% in size
Procedure, shortened: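 Fluorescence from CellTiter-Fluor served as the viability signal. Human hepatoma HepG2 cells stably bearing hCAR and CYP2B6-2.2kb received compound plus CITCO (50 nM final) for 23 hr.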

[4] = target: Nuclear receptor subfamily 1 group I member 3 (Homo sapiens) (UniProt Q14994); assay: qHTS assay to identify small molecule antagonists of the constitutive androstane receptor (CAR) signaling pathway (AID 1224838);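 further: HepG2 cells stably expressing hCAR with CYP2B6 luciferase reporter stimulated by CITCO; nearly all actives have a fitted effect of over 40% in size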
Procedure, shortened: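 Quantitative HTS in double-stable HepG2-CYP2B6-hCAR cells. After 4 h plating, cells get compound (15 concentrations) and CITCO at 50 nM final, incubate 24 h at 37 C, then ONE-Glo luminescence is read.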

[5] = target: Nuclear receptor subfamily 1 group I member 3 (Homo sapiens) (UniProt Q14994); assay: qHTS assay to identify small molecule agonists of the constitutive androstane receptor (CAR) signaling pathway (AID 1224839);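 further: HepG2 cells stably carrying human CAR and a CYP2B6 luciferase reporter; series mostly up to about 92 µM; nearly all actives have a fitted effect of over 15% in size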
Procedure, shortened: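 Readout: firefly luciferase luminescence via ONE-Glo. System: HepG2 double-stable for hCAR and CYP2B6-2.2kb. Conditions: 15-point compound titration, PK11195 at 0.75 uM final, 24 h incubation.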

[6] = qHTS assay to identify small molecule antagonists of the estrogen related receptor signaling pathway with the pleiotropic PPARgamma coactivator (PGC) from Tox21 10K library - cell viability counter screen (AID 1224840; active means well fitted cell-killing curve with a large enough effect in the repeat runs, not every such curve was filed as active; further: nearly all actives have a fitted effect of over 40% in size)
Procedure, shortened: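 Compounds in DMSO, alongside positive and negative controls, were pinned onto PGC/ERR cells (2,000 per well). Exposure lasted 17.5 hours at 37 C, followed by a 30-minute CellTiter-Fluor incubation and fluorescence reading.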

[7] = target: Thyrotropin receptor (Homo sapiens) (UniProt P16473); assay: qHTS assay to identify small molecule agonists of the thyroid stimulating hormone receptor (TSHR) signaling pathway (AID 1224843; calls by dose curve; further: nearly all actives have a fitted effect of over 45% in size; further: potency means the concentration at half of the fitted maximal effect)
Procedure, shortened: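 HEK293 cells stably bearing the thyrotropin receptor were plated at 800 cells/well and challenged with compound (30 min, RT). Accumulated cAMP was quantified via cAMP-d2 competing for cryptate-tagged antibody.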

[8] = qHTS assay to identify small molecule agonists of the hypoxia (HIF-1) signaling pathway - cell viability counter screen (AID 1224844; calls by dose curve; further: nearly all actives have a fitted effect of over 50% in size)
Procedure, shortened: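 Luminescent ATP content (CellTiter-Glo, 30 min, room temperature) served as the viability measure in HRE-bla ME-180 cells exposed to compounds for 17 hrs in low-serum medium (0.5% dialyzed FBS).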

[9] = qHTS assay to identify small molecule agonists of H2AX (AID 1224845; active means well fitted activation curve with a large enough effect in the signal ratio in the repeat runs, not every such curve was filed as active; the % refers to the signal ratio; further: potency means the concentration at half of the fitted maximal effect)
Procedure, shortened: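 Phospho-H2AX Ser139 measured by HTRF (ex 320 nm; em 665 and 620 nm) after 24 hr antibody incubation. Compounds, 15 concentrations, 0.76% DMSO, were applied to CHO-K1 cells for 3hr at 37C before lysis.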

[10] = qHTS assay to identify small molecule agonists of the hypoxia (HIF-1) signaling pathway (AID 1224846; active means well fitted activation curve with a large enough effect in the signal ratio in the repeat runs, not every such curve was filed as active; the % refers to the signal ratio)
Procedure, shortened: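 Measured by blue/green FRET after loading CCF4-AM: beta-lactamase expressed from a hypoxia response element in ME-180 cells. Test agents were delivered in DMSO and left 17 hrs; cells had been plated 5 hrs earlier in low-serum (0.5% dialyzed FBS) medium.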

[11] = qHTS assay to identify small molecule agonists of H2AX - cell viability counter screen (AID 1224847; calls by dose curve;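 further: wild-type CHO-K1 cells; top concentration of the series differs between compounds; nearly all actives have a fitted effect of over 30% in size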)
Procedure, shortened: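 For this counter screen, overnight-attached CHO-K1 cells received test compounds (15 concentrations, 0.76% DMSO final); 3 hr later at 37C, CellTiter-Glo reagent was added and luminescence recorded after 30 min at room temperature.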

[12] = qHTS RealTime-Glo MT Cell Viability Assay in HepG2 cells - 24 hour (AID 1224867); further: nearly all actives have a fitted effect of over 50% in size
Procedure, shortened: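 Luminescence read-out: viable HepG2 cells reduce a prosubstrate to a NanoLuc substrate, giving a signal proportional to live cell number. Reads taken at 0, 8, 16, 24, 32 and 40 h of compound exposure at 37 C.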

[13] = qHTS RealTime-Glo MT Cell Viability Assay in HEK293 cells - 32 hour (AID 1224868); further: top concentration of the series differs between compounds; nearly all actives have a fitted effect of over 50% in size
Procedure, shortened: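 Nonlytic real-time viability readout: viable cells convert prosubstrate to NanoLuc substrate, giving luminescence proportional to live cell number. HEK293, 600 cells/well, compound added after 5 h, continuous culture at 37 C.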

[14] = A CellTox Green Cytotoxicity Assay to monitor cytotoxicity in HEK293 cells - 0 hour (AID 1224869); further: nearly all actives have a fitted effect of over 50% in size
Procedure, shortened: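 Each value comes from one timepoint of a single continuous run in which HEK293 cells with CellTox Green were exposed to compound for up to 40 h at 37 C, dye fluorescence rising with cell death.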

[15] = qHTS RealTime-Glo MT Cell Viability Assay in HepG2 cells - 40 hour (AID 1224870); further: nearly all actives have a fitted effect of over 50% in size
Procedure, shortened: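 Real-time viability: cells seeded at 600 per well together with NanoLuc and cell-permeant prosubstrate, compounds added after 5 h incubation. Luminescence tracked at 0, 8, 16, 24, 32 and 40 h of exposure.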

[16] = qHTS assay to identify small molecule agonists of the constitutive androstane receptor (CAR) signaling pathway - cell viability counter screen (AID 1224836); further: series mostly up to about 92 µM; nearly all actives have a fitted effect of over 45% in size
Procedure, shortened: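 Double-stable HepG2 hepatoma cells (hCAR plus CYP2B6-2.2kb) are treated for 23 h at 37 C with test compounds in 15-point concentration series. PK11195 at 0.75 uM final is co-added. Cell viability is quantified by CellTiter-Fluor.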

[17] = qHTS assay to identify small molecule antagonists of the estrogen related receptor signaling pathway with the pleiotropic PPARgamma coactivator (PGC) from Tox21 10K library (AID 1224841; call rule not given here)
Procedure, shortened: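 Compound exposure ran 18 hours at 37 C in PGC/ERR cells (2,000/well) that had first rested 6 hours in a 37 C/5% CO2 incubator. Luciferase activity was then detected with One-Glo after a 30-minute room-temperature step.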

[18] = qHTS assay to identify small molecule agonists of the estrogen related receptor signaling pathway with the pleiotropic PPARgamma coactivator (PGC) from Tox21 10K library (AID 1224842); further: nearly all actives have a fitted effect of over 15% in size
Procedure, shortened: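 Luminescence from One-Glo (30 min, room temperature) measured after PGC/ERR cells had 18 h at 37 C with pinned compound (23 nL in DMSO). Cells had been seeded at 2,000 per well and pre-incubated 6 h.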

[19] = qHTS assay to identify small molecule antagonists of the estrogen related receptor (ERR) signaling pathway from Tox21 library (AID 1224848); further: nearly all actives have a fitted effect of over 50% in size
Procedure, shortened: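 Reading was by luminescence 30 min after ONE-Glo addition. Before that, ERR cells at 2,000 per well had rested 6 h at 37 C/5% CO2 and then received pin-tooled compounds in DMSO for 18 h at 37 C.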

Luciferin 4-monooxygenase (Photinus pyralis), sequence (P08659 whole entry, looked up): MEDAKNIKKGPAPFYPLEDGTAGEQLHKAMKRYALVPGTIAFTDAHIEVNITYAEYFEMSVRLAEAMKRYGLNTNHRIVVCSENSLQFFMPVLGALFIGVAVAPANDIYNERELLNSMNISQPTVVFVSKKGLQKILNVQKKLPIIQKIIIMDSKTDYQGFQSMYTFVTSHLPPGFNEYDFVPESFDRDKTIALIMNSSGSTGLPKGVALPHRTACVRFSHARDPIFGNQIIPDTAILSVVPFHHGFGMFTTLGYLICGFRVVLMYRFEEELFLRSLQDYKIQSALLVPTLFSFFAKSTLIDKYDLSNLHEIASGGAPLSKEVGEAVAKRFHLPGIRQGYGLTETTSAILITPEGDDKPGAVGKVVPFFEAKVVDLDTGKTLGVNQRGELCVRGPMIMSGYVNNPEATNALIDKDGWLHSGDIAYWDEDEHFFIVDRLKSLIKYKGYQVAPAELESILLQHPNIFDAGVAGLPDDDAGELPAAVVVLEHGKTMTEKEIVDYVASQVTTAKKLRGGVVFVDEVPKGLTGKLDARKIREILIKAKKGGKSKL
Nuclear receptor subfamily 1 group I member 3 (Homo sapiens), sequence (Q14994 whole entry, looked up): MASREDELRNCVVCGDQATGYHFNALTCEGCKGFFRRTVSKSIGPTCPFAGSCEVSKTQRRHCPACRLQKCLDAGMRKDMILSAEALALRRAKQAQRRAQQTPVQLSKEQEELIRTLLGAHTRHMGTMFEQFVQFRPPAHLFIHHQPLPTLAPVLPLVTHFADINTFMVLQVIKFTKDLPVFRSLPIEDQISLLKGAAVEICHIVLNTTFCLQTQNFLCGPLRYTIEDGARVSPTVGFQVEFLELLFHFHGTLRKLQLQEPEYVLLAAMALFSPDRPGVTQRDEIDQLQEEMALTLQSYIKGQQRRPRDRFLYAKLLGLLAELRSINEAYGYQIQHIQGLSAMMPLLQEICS
Thyrotropin receptor (Homo sapiens), sequence (P16473 whole entry, looked up): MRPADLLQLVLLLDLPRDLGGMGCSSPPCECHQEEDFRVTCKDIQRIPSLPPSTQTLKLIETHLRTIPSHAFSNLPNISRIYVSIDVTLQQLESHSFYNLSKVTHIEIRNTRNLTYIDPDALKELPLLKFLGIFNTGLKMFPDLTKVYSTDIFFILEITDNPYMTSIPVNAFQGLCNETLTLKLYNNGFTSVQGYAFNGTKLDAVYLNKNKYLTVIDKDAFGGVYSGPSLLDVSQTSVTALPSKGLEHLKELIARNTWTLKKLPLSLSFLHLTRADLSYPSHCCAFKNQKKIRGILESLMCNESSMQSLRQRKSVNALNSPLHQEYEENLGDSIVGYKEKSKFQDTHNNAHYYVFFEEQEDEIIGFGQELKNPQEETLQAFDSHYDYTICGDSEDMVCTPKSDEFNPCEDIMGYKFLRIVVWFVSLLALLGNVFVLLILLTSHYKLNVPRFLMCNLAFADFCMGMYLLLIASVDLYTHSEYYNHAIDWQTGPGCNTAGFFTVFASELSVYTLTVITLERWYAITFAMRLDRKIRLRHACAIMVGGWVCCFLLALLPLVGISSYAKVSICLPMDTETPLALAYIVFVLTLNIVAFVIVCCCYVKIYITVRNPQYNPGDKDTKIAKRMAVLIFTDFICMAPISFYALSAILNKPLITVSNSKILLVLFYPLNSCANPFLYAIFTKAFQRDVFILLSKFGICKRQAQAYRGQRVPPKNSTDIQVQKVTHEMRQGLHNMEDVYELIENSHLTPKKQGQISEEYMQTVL

SMILES	Potency [1]	Potency [2]	Potency [3]	Potency [4]	Potency [5]	Potency [6]	Potency [7]	Potency [8]	Potency [9]	outcome [10]	Potency [11]	outcome [12]	Potency [13]	Potency [14]	outcome [15]	Potency [16]	Potency [17]	Potency [18]	Potency [19]
CCCCOCCOCCSC#N	inactive	inactive	inactive	inactive	inactive	inactive	inactive	inactive	inactive	inactive	inactive	inactive	inactive	inactive	inactive	–	–	–	–
C=CC(=O)NC(C)(C)CS(=O)(=O)O	inactive	inactive	inactive	inactive	inactive	inactive	inactive	inactive	inactive	inactive	inactive	inactive	inactive	–	inactive	–	–	–	–
NC(=O)NO	inactive	inactive	–	inactive	–	inactive	inactive	inactive	inactive	–	inactive	inactive	inactive	inactive	inactive	inactive	–	–	–
C[C@]12C[C@H](O)[C@H]3[C@@H](CCC4=CC(=O)CC[C@@]43C)[C@@H]1CC[C@@H]2C(=O)CO	inactive	inactive	inactive	inactive	inactive	inactive	12.2 µM (active) and inactive	inactive	inactive	inactive	inactive	inactive	inactive	–	inactive	–	–	–	–
Cc1cccc(Nc2cc(Cl)nc(SCC(=O)O)n2)c1C	inactive	inactive	–	inactive	inactive	inactive	inactive	inactive	inactive	–	inactive	inactive	inactive	inactive	inactive	inactive	–	–	–
C[C@]12C=CC(=O)C=C1CC[C@@H]1[C@@H]2C(=O)C[C@@]2(C)[C@H]1CC[C@]2(O)C(=O)CO	inactive	inactive	inactive	inactive	–	inactive	inactive	inactive	inactive	inactive	inactive	inactive	inactive	inactive	inactive	–	–	–	–
COc1cc(C=O)ccc1O	inactive	inactive	–	inactive	inactive	inactive	inactive	inactive	inactive	inactive	inactive	inactive	inactive	inactive	inactive	inactive	–	–	–
O=C(O)CCCCC1CCSS1 (stereo unspecified)	inactive	inactive	inactive	–	–	inactive	inactive	inactive	inactive	–	inactive	inactive	inactive	inactive	inactive	–	inactive	inactive	inactive
COc1ccc(O)cc1	inactive	inactive	–	–	–	inactive	inactive	inactive	86.5 µM (active) and 89.8 µM (active) and 49.2 µM (active)	inactive	inactive	inactive	inactive	–	inactive	inactive	–	–	–
